Experiments:
Assay in all cases: log2 ratio of Biotin-Ahx-Ub-VS probe labelling (fragment/DMSO); higher = less target engagement (more negative = stronger competition), active = hit call of the paper (q ≤ 0.05, log2 ratio ≤ -1)
Conditions in all cases: compound concentration: 200 uM; treatment time: 3 h
OTUD6B = biological target: T1, OTUD6B (UniProt Q8N6M0)
T1 sequence (whole entry): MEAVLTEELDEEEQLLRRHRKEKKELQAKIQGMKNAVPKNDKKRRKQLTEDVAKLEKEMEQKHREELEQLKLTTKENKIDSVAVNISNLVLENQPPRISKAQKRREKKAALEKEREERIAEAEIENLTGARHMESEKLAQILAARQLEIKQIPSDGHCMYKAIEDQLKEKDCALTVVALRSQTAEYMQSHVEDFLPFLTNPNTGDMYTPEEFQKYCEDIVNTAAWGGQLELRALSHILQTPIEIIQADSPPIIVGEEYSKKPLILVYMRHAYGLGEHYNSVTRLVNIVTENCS
How it was run: (§1)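 Global-median-normalised Spectronaut label-free quantities were compared by unpaired t-test, and values are average log2 ratios of fragment over vehicle. Only proteins with ≥2 unique peptides were used. HEK293T lysate (495 µg per sample) was treated in triplicate with fragment at 200 µM or vehicle for 3 h and then with Biotin-Ahx-Ub-VS at 0.5 µM final for 1 h. Labelled DUBs were then NeutrAvidin-enriched, digested with LysC and trypsin, and run by diaPASEF LC-MS/MS.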

OTUD7B = biological target: T2, OTUD7B (UniProt Q6GQQ9)
T2 sequence (whole entry): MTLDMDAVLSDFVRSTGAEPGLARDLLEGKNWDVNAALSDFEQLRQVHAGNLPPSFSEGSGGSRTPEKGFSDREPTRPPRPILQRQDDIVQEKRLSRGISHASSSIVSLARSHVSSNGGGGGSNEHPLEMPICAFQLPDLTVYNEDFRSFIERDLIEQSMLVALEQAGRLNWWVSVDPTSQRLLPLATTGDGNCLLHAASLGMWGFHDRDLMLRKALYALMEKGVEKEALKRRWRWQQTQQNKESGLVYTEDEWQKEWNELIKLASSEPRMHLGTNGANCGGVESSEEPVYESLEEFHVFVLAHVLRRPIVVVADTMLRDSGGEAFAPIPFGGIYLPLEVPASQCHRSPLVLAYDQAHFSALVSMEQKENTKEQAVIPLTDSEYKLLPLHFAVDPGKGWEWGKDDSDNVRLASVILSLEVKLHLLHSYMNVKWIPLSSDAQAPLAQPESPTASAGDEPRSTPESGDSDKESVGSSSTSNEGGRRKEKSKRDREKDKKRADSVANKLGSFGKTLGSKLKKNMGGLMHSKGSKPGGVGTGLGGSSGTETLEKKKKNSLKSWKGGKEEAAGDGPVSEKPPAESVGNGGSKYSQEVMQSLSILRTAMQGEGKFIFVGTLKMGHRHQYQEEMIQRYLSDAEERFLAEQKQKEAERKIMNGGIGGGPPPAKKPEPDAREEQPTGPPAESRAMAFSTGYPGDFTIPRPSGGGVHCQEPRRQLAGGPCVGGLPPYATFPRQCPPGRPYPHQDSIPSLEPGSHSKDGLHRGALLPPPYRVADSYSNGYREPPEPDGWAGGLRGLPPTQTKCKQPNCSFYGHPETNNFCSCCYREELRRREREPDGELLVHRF
How it was run: as §1

PRPF8 = PRPF8 (UniProt Q6P2Q9)
How it was run: as §1

PSMD7 = biological target: T3, PSMD7 (UniProt P51665)
T3 sequence (whole entry): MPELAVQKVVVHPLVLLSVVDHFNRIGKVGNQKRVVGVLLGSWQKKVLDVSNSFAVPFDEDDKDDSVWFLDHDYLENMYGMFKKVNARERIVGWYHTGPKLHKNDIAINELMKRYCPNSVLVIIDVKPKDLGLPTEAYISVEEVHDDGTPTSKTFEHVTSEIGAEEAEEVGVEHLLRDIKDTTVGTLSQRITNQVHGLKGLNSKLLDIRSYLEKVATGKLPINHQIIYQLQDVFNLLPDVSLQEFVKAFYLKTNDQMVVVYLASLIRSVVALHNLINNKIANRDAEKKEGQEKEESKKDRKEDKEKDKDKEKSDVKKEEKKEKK
How it was run: as §1

UCHL1 = UCHL1 (UniProt P09936)
How it was run: as §1

UCHL3 = biological target: T4, UCHL3 (UniProt P15374)
T4 sequence (whole entry): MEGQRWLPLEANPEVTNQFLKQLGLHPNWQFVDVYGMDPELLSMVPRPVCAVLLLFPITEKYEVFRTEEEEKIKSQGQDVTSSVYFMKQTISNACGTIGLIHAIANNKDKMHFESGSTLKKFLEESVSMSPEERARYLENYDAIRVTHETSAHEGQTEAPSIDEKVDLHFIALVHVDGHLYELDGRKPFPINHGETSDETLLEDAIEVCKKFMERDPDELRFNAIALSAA
How it was run: as §1

UCHL5 = biological target: T5, UCHL5 (UniProt Q9Y5K5)
T5 sequence (whole entry): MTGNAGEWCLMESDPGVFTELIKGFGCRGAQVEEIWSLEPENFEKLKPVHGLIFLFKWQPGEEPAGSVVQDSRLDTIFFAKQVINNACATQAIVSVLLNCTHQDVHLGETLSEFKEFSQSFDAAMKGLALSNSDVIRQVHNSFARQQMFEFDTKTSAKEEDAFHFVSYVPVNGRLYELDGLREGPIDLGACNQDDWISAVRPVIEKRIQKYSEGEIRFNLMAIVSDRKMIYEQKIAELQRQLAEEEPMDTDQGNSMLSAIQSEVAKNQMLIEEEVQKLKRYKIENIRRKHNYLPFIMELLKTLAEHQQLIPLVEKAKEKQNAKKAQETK
How it was run: as §1

USP10 = USP10 (UniProt Q14694)
How it was run: as §1

USP15 = biological target: T6, USP15 (UniProt Q9Y4E8)
T6 sequence (whole entry): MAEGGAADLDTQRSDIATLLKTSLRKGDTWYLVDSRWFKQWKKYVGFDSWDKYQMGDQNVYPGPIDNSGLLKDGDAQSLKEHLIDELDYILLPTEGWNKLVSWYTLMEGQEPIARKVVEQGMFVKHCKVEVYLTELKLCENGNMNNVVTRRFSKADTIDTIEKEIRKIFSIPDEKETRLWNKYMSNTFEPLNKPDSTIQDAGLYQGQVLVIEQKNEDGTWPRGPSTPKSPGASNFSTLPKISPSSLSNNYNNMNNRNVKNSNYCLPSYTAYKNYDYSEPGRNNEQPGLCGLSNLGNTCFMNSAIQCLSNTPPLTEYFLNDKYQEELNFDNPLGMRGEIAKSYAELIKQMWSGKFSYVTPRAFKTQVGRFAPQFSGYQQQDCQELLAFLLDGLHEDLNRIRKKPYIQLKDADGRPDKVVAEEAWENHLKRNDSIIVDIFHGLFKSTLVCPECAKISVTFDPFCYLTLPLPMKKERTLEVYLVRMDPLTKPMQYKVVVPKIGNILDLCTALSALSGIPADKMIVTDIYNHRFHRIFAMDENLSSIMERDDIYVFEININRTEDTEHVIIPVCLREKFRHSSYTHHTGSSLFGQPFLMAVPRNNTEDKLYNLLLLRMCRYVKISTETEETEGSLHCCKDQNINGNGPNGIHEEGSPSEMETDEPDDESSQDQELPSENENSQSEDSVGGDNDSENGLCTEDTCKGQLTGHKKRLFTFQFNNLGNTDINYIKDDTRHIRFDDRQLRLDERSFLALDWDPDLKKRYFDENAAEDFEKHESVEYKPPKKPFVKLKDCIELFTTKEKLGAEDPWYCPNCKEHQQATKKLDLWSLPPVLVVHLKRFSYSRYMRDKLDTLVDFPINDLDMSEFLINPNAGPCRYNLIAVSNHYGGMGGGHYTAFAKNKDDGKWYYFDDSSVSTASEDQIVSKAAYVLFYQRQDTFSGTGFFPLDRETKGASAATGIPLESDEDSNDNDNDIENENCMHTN
How it was run: as §1

USP16 = USP16 (UniProt Q9Y5T5)
How it was run: as §1

Measured: log2 ratio of Biotin-Ahx-Ub-VS probe labelling

Chain of UCHL1 (P09936 whole entry, looked up): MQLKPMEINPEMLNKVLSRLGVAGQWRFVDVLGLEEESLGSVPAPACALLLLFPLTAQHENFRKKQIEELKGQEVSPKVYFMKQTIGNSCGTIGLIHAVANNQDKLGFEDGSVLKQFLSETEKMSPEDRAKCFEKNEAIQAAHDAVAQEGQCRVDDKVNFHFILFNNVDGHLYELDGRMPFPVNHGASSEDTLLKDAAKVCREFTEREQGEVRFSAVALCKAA
Chain of USP16 (Q9Y5T5 whole entry, looked up): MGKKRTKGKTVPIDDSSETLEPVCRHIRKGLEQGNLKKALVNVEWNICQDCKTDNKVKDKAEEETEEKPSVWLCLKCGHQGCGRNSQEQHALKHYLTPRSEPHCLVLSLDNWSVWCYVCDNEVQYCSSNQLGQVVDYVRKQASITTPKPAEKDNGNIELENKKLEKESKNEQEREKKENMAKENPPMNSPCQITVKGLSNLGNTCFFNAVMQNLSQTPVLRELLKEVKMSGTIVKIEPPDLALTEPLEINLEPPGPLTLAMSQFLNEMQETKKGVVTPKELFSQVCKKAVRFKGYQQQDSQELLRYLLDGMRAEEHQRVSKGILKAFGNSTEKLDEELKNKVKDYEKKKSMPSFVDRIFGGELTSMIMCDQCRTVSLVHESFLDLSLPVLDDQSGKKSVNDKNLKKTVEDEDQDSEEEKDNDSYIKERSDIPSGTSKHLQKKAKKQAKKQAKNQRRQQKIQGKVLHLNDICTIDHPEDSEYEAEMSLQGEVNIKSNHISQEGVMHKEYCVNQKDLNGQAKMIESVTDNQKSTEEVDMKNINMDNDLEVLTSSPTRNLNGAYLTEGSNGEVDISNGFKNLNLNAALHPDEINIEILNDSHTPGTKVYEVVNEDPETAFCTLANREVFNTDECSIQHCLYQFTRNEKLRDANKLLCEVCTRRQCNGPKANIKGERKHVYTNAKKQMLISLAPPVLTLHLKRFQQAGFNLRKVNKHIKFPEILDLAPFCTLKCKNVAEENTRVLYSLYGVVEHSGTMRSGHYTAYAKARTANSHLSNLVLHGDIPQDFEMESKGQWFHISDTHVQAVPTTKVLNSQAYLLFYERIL
Chain of USP10 (Q14694 whole entry): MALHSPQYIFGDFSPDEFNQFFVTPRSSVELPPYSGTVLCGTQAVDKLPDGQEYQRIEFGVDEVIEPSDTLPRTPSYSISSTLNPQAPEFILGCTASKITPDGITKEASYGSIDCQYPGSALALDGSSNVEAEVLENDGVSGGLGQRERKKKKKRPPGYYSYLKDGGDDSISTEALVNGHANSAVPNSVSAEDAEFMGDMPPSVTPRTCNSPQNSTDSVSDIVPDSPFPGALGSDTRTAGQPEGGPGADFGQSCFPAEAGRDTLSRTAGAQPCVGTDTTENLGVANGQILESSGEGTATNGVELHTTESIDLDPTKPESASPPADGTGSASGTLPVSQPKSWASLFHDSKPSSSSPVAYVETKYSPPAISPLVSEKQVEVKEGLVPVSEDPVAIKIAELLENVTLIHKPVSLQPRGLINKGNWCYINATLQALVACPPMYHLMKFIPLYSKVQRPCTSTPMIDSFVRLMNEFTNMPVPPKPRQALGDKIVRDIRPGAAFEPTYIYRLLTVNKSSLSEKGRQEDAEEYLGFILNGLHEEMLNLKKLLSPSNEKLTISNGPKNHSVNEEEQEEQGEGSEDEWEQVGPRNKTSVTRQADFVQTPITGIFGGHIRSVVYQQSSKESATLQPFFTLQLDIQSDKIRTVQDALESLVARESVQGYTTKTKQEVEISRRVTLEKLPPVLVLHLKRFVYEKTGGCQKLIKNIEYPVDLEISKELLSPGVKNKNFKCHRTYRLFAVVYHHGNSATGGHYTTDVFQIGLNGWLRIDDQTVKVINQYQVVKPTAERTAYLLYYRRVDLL

NC(=O)C1CCCN(C(=O)CCl)C1 (stereo not given)
active: UCHL1 -1.4
inactive: OTUD6B 0.0096 | OTUD7B -0.633 | PRPF8 0.0408 | PSMD7 -0.26 | UCHL3 0.133 | UCHL5 0.0623 | USP10 -0.05 | USP15 -0.0343 | USP16 -0.387
